Hit rate of the full screen: of about 2,500 compounds, about 790 (32%) were called active.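 How the source made its calls: active means mean cytotoxicity at 5 µM above about 25% (limit read from the data); inactive means the rest.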 The list is a sample of the results.

This test in a line: cell viability loss, Sufu-null reporter line – ATP luminescence, single concentration, cytotoxicity control for Gli-SUFU antagonist project, confirmation (AID 651994).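 Further: cells exposed to compound overnight for roughly 16 to 18 hours; plate controls were DMSO wells with cells for no effect and medium without cells for full effect.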 The note with it: Sufu-KO-LIGHT cells cytotoxicity, at 5 µM, hits give high values.
Consider `Cc1ccc(NC(=S)Nc2ccc(F)cc2)cc1`, for which the cytotoxicity was 25.1% (active).

As to `COc1ccc(Cn2c(-c3ccc(Cl)cc3)c[n+]3ccccc23)cc1`, the cytotoxicity was 15.3% (inactive).

As to `CN(C)CCSc1nc(N)c2c3c(sc2n1)COC(C)(C)C3`, the cytotoxicity is 9.54% (inactive).

With `CCc1ccc(C2C(C#N)=C(N)N(N3CCOCC3)C3=C2C(=O)CC(C)(C)C3)s1` (stereo not drawn), the cytotoxicity is 25.2% (active).

For the compound `O=C(NC1CCN(C(=S)Nc2ccc(Cl)cc2)CC1)C1CCCCC1`, the cytotoxicity was 2.7% (inactive).

Turning to `c1ccc(-n2nnnc2N2CCOCC2)cc1`, the cytotoxicity was 10.1% (inactive).

On to `C=CCNC(=S)/N=c1/ccccn1Cc1ccccc1`, for which the cytotoxicity is 22.1% (inactive).

Regarding `O=C(CN1CCN(S(=O)(=O)c2cc(Cl)ccc2Cl)CC1)c1ccc(O)c(O)c1`, the cytotoxicity was 14.6% (inactive).

Regarding `C=CCn1c(SCC(=O)CC(=O)OCC)nc2cc(C(=O)N3CCC(C(N)=O)CC3)ccc2c1=O`, the cytotoxicity was 3.69% (inactive).

For the compound `Cc1ccc(-c2nc(CSCC(=O)NC3CCN(Cc4ccccc4)CC3)c(C)o2)cc1`, the cytotoxicity is 12% (inactive).

For the compound `Cc1c(Cl)c([N+](=O)[O-])nn1Cc1ccc(C(=O)N/N=C\c2cc(Cl)ccc2O)o1`, the cytotoxicity is 29% (active).

In the case of `C/C(=N\NC(=O)Cc1ccc(Cl)cc1)c1ccccn1`, the cytotoxicity was 38.9% (active).

`COc1ccc2nc(SCC(=O)Nc3c(C)cc(C)cc3C)[nH]c2c1`: the cytotoxicity was 11.7% (inactive).

Turning to `CCN(CC(=O)Nc1cc(Cl)ccc1C)C(=O)CSCc1ccc(C)cc1`, the cytotoxicity is 6.16% (inactive).

Turning to `Cc1ccsc1C(=O)OCC(=O)c1cc(C)n(CC2CCCO2)c1C` (stereo not drawn), the cytotoxicity was 26.6% (active).

With `Cc1nonc1C1CCCN1C(=O)c1cc(COc2cccc(C(F)(F)F)c2)on1` (stereo not drawn), the cytotoxicity is 29.3% (active).

In the case of `CC1(C)CC2CC(C)(CN2c2ncnc3ccc(Br)cc23)C1` (stereo not drawn), the cytotoxicity was 38.5% (active).

On to `Cc1ccc(Nc2nc(N3CCOCC3)nc(N3CCOCC3)n2)cc1Cl`, for which the cytotoxicity is 40.8% (active).

Regarding `C=CCC1(CC=C)CCCN1C(=O)c1cc(COc2ccc(-n3cncn3)cc2)on1`, the cytotoxicity is 36.4% (active).

For `O=C1/C(=C\c2cccnc2)CN(Cc2ccccc2)C/C1=C\c1cccnc1`, the cytotoxicity was 10.1% (inactive).

In the case of `COc1ccc(NC(=O)[C@H](NC(=O)[C@@H]2Cc3ccccc3CN2)c2ccccc2)cc1`, the cytotoxicity was 6.92% (inactive).

For `CC(C)OCC(O)CN1CCN(C(c2ccccc2)c2ccccc2)CC1` (stereo not drawn), the cytotoxicity was 16.3% (inactive).

As to `O=c1c2ccccc2nc2n1C(CSCc1cccc(C(F)(F)F)c1)CS2` (stereo not drawn), the cytotoxicity was 34.2% (active).

For `CCc1c(C)[nH]c(=S)c(C#N)c1C`, the cytotoxicity is 9% (inactive).

Consider `O=C(O)CCCn1cc(NC(=O)COc2cccc(Cl)c2)cn1`, for which the cytotoxicity is 11.7% (inactive).

`C=CCOc1nc2c(c(=O)n(C)c(=O)n2C)n1Cc1ccc(Cl)cc1Cl`: the cytotoxicity was 26.7% (active).

For the compound `CC(C)c1ccc(OCC(O)CN2CCN(c3ccccn3)CC2)cc1` (stereo not drawn), the cytotoxicity is 9.73% (inactive).

Regarding `Cc1ccc(C(=O)C[n+]2cc(-c3ccccc3)n3c2CCCCC3)cc1`, the cytotoxicity was 38.4% (active).

Take `O=C(c1cc(Cl)cc(Cl)c1)N1CCC(=O)N(C(COCc2ccccc2)Cc2ccccc2)CC1` (stereo not drawn): the cytotoxicity was 21.8% (inactive).

For `CC(=O)c1c(C)[nH]c(C(=O)OCC(=O)Nc2sc3c(c2C#N)CCCC3)c1C`, the cytotoxicity was 17.2% (inactive).

As to `COC(=O)Cc1[nH]n(-c2nc3ccccc3s2)c(=O)c1C(C)=Nc1ccc(OC)cc1`, the cytotoxicity was 15.6% (inactive).

As for `CCOC(=O)c1cnc(Nc2nc3ccccc3o2)nc1CSC(=S)N1CCCCC1`, the cytotoxicity is 20.4% (inactive).

`N#Cc1ccc(C(=O)Nc2nc(-c3cccs3)c(C(=O)C(F)(F)F)s2)cc1`: the cytotoxicity is 32.7% (active).

Regarding `Nc1ccc(C(=O)N2CCN(S(=O)(=O)c3ccc(Cl)cc3)CC2)cc1[N+](=O)[O-]`, the cytotoxicity is 14.4% (inactive).

Take `Brc1c(CSc2nncc3ccccc23)nc2ccccn12`: the cytotoxicity is -3.37% (inactive).

As for `C/C(=N\Nc1ccc(Cl)nn1)c1ccccc1O`, the cytotoxicity is 23.9% (inactive).

With `CSc1ncccc1C(=O)Nc1nc2ccc(F)cc2s1`, the cytotoxicity was 28.1% (active).

As for `CN(NC(=O)c1ccccc1F)c1nc(C(F)(F)F)nc2ccccc12`, the cytotoxicity is 56.2% (active).

Consider `Cc1ccc(C)c(S(=O)(=O)N2CCN(c3ncnc4sccc34)CC2)c1`, for which the cytotoxicity was 69.2% (active).

On to `COc1cc(C(=O)OC(C)C(=O)NCC2CCCCC2)cc(NC(=O)c2ccco2)c1OC` (stereo not drawn), for which the cytotoxicity was -2.91% (inactive).

As to `CC[n+]1c(C)n(-c2ccccc2)c2ccc(NC(C)=O)cc21`, the cytotoxicity is 29% (active).

Consider `COc1cccc(-n2cc(C(=O)O)c3ccccc3c2=O)c1`, for which the cytotoxicity is 25.1% (active).

Consider `CCn1c(SCc2ccccc2)nc2cc(OC)c(OC)cc2c1=O`, for which the cytotoxicity was 23.5% (inactive).

In the case of `CC(C)(C)c1ccc(Oc2ccc(N)cc2)cc1`, the cytotoxicity was 18.4% (inactive).

`CCCCC(=O)NC(c1ccc(OC)c(OC)c1)c1ccc2cccnc2c1O` (stereo not drawn): the cytotoxicity was 19.2% (inactive).

As for `CCC(Cc1ccccc1)NC(=O)C1CCCCC1` (stereo not drawn), the cytotoxicity was 9.02% (inactive).

Turning to `CC1(C)CC(=O)c2c(n(S(=O)(=O)c3ccccc3)c3ccc(NS(=O)(=O)c4ccccc4)cc23)C1`, the cytotoxicity is 23.1% (inactive).

For `COc1ccc(NS(=O)(=O)c2ccc(NC(C)=O)cc2)cc1OC`, the cytotoxicity is 14% (inactive).

In the case of `Cc1ccc(NC(=O)CN(C)CC(=O)Nc2cccc(F)c2)cc1[N+](=O)[O-]`, the cytotoxicity is 29% (active).

Regarding `Cc1cccc2nc(CSc3nc4[nH]ncc4c(=O)n3-c3cccc(Cl)c3)cc(=O)n12`, the cytotoxicity is 20.1% (inactive).

As to `O=C(O)c1ccc(N/N=C/c2ccc3ncccc3c2)cc1`, the cytotoxicity is 22.3% (inactive).

For `COc1ccccc1CCNC(=O)C(=O)NCCC1CCCCN1S(=O)(=O)c1cccs1` (stereo not drawn), the cytotoxicity was 20.7% (inactive).

In the case of `COc1ccccc1/C=C/CN1CCC(CO)(Cc2ccccc2)CC1`, the cytotoxicity is -4.47% (inactive).

On to `COc1ccc(NS(=O)(=O)c2ccc(N3CCN(CCO)CC3)c([N+](=O)[O-])c2)cc1`, for which the cytotoxicity was 16.4% (inactive).

For the compound `CC(C)Oc1ccc(CN2CCC(n3nccc3NC(=O)c3cccnc3)CC2)cc1`, the cytotoxicity is 4.98% (inactive).

In the case of `Cc1nn(C)c(Cl)c1CN1CCC(n2nccc2NC(=O)C2CCCC2)CC1`, the cytotoxicity was 16.4% (inactive).

For `COc1ccccc1N1CCN(Cc2cc(OC)c3c(c2)OCO3)CC1`, the cytotoxicity is 22.5% (inactive).

For `Cc1ccc(O)c(NC(=O)COc2cc(C)ccc2C)c1`, the cytotoxicity is -3.46% (inactive).

These data come from PubChem BioAssay AID651994 (Sanford-Burnham Center for Chemical Genomics, 2013).
